In PubChem BioAssay AID651789 (National Center for Advancing Translational Sciences (NCATS), 2012):
Records with an inconclusive call do not appear. Unmarked numbers belong to inactive results. Active and inactive are the calls of the source. Calls follow the shape of the dose curve; as a rule, active = well fitted inhibition curve with a large enough effect; inconclusive = small, poorly fitted or top-dose-only effect; inactive = no such curve, though single readings can be large or run the other way.

Assay: Acumen qHTS Assay for Inhibitors of the mTORC1 Signaling Pathway in WT MEF Cells: Hit Validation; also: nearly all actives have a fitted effect of over 60% in size;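 as to activity change, negative = inhibition: phospho-rpS6 Ser235/236 immunofluorescence normalised to propidium iodide cell stain; percent of cells above a cutoff set by 7.5 nM rapamycin treated wells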
Details: Acumen imaging; series mostly up to 37.3 µM; activity change, negative = inhibition: at the top concentration
Summary of the method: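 Read-out is immunofluorescent phospho-rpS6 (Ser235/236) normalised to PI-stained cell number, reported as % active cells using a 7.5 nM rapamycin threshold. Cells: WT or Tsc2-/-, p53-/- MEFs, compound-exposed 24 h at 37C; PI count also tracks viability.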
Potency is read from the fitted curve at half-maximal effect.

Row | Structure (SMILES) | activity change, negative = inhibition | Potency
1 | COc1ccccc1C(=O)Nc1ccc2nc(N3CCC(C)CC3)cc(C)c2c1 | -30% | 
2 | COc1ccc(NC(=O)CSc2c3c(nc4ccccc24)CCC3)c(OC)c1 | 1.45% | 
3 | Cc1ccc(-c2nnn(CC(=O)N(CC(=O)NCCC(C)C)c3ccc(F)cc3)n2)cc1 | 53.9% | 
4 | CC(=O)Nc1cccc(NC(=O)C(=O)NCCc2sc(-c3ccccc3)nc2C)c1 |  | 7.36 µM (active)
5 | O=C(NCCc1nc2ccccc2n1Cc1ccc(Cl)cc1Cl)c1ccco1 | -12.8% | 
6 | CCCN1C(=O)C(Cc2nc3ccccc3c(=O)n2CC)c2cc(Br)ccc21 (stereo not given) | 59.6% | 
7 | COc1cc(Br)ccc1C1C(C(=O)Nc2ccc(C)cc2C)=C(C)Nc2nnnn21 (stereo not given) | -23.5% | 
8 | Cn1nnnc1SCCCNCc1cc(Cl)ccc1OCc1ccc(F)cc1 | -19.3% | 
9 | CC(C)(C)c1ccc(-c2nc(S(=O)(=O)c3ccccc3)c(N3CCOCC3)o2)cc1 | 1.46% | 
10 | CCOc1cc(C2CC(=O)Nc3cc4c(cc32)OCCO4)ccc1O (stereo not given) | 28.2% | 
11 | c1ccc(N2CCN(c3ncnc4[nH]ncc34)CC2)cc1 | -11.7% | 
12 | CCCCNC(=O)CSc1nc2nc(C)c(Cc3ccccc3C)c(C)n2n1 | 17.8% | 
13 | CCNS(=O)(=O)c1cc(-c2nnc(Nc3cccc(C(F)(F)F)c3)c3ccccc23)ccc1C | 14% | 
14 | CCN(CC)CCNC(=O)c1ccc(Cn2c(=O)c3cccn3c3cccnc32)cc1 | -9.16% | 
15 | COC(=O)c1ccccc1NC(=O)c1nc(S(=O)(=O)Cc2cccc(C)c2)ncc1Cl |  | 5.21 µM (active)
16 | C=CCNC1=C2C[C@@H](C)C[C@H](OC)[C@H](O)[C@@H](C)/C=C(\C)[C@H](OC(N)=O)[C@@H](OC)/C=C\C=C(/C)C(=O)NC(=CC1=O)C2=O |  | 0.515 µM (active)
17 | O=C(NCc1ccccc1Cl)C(=O)NCC(c1cccs1)S(=O)(=O)c1cccs1 (stereo not given) | -22.4% | 
18 | CC(C)N(C(=O)CSc1nc2ccc(Cl)cc2[nH]1)c1ccccc1 | -24% | 
19 | Nc1c(C(=O)NCc2ccccc2)nnn1Cc1cccc(Br)c1 |  | 13.1 µM (active)
20 | CCC(C)Sc1oc(-c2ccco2)nc1S(=O)(=O)c1ccc(C)cc1 (stereo not given) | -0.763% | 

Row | Structure (SMILES) | activity change, negative = inhibition | Potency
21 | CCN(c1ccccc1)S(=O)(=O)c1cc(C(=O)Nc2ccc(Br)cc2)ccc1F |  | 13.1 µM (active)
22 | COc1ccc(Oc2nc3c(C)cccn3c(=O)c2/C=C(\C#N)c2nc3ccccc3[nH]2)cc1 | 4.58% | 
23 | O=C(NCCc1ccc(Cl)cc1)C(=O)NCC(c1cccs1)S(=O)(=O)c1cccs1 (stereo not given) | -8.83% | 
24 | O=C(NCCSc1c(-c2ccc(F)cc2)[nH]c2ccccc12)c1ccc(S(=O)(=O)N2CCOCC2)cc1 | 3.45% | 
25 | Cc1ccc(C)c(NC(=O)Nc2cc3c(cc2N2CCCCC2)n(C)c(=O)n3C)c1 | -3.45% | 
26 | Cc1ccc(S(=O)(=O)c2nnn3c2nc(NCc2cccs2)c2sccc23)cc1 | 1.95% | 
27 | O=C(NCc1ccc(Cl)cc1)C(=O)NCC(c1cccs1)S(=O)(=O)c1ccc(Cl)cc1 (stereo not given) | -6.18% | 
28 | CCOC(=O)C1CCN(C(=O)CSc2c3c(nc4ccc(Cl)cc24)CCCC3)CC1 | -12.9% | 
29 | COc1ccc(-c2nc(S(=O)(=O)c3ccc(Cl)cc3)c(N3CCCCCC3)o2)cc1 | -10.6% | 
30 | Cn1nc(-c2ccc(OCC(=O)Nc3ccc(Cl)cc3)cc2)c2ccccc2c1=O | -23.6% | 
31 | Cc1cccc(Nc2ncc(NC(=O)c3cccc(F)c3)c(Nc3cccc(C)c3)n2)c1 |  | 5.85 µM (active)
32 | Cc1cccc(C(=O)Nc2c3c(nn2-c2ccc(Cl)cc2)CS(=O)(=O)C3)c1 | 32.8% | 
33 | CCN1CCOC(=O)C1CC(=O)Nc1ccc(Br)cc1 (stereo not given) | 11.3% | 
34 | CCc1ccccc1NC(=O)CSc1nc2c(oc3ccccc32)c(=O)n1-c1ccccc1F | 26.8% | 
35 | COc1cc(NC(=O)Cn2nc(C(F)(F)F)c3c2CCCC3)c(OC)cc1Cl | -8.03% | 
36 | CCN(CC)CCCNc1sc(S(=O)(=O)c2ccccc2)nc1S(=O)(=O)c1ccc(Cl)cc1 |  | 16.5 µM (active)
37 | COc1ccc(-n2ncc3c(NCCCOC(C)C)ncnc32)cc1 | -9.78% | 
38 | COc1ccccc1NC(=O)C1=C(C)Nc2nc(SCc3ccccc3)nn2C1c1cccs1 (stereo not given) | -3.05% | 
39 | O=C(Nc1ccc(Cl)cc1)C1CCC(CNS(=O)(=O)c2ccc(Br)s2)CC1 (stereo not given) | -8.29% | 
40 | C=C(C)CSc1nc(-c2ccccc2)cc(-c2ccc(OC)cc2)c1C#N | -15% | 
